Several values for one entry are separate records, joined by “and”; a condition that tells them apart may be missing. Equal values may be shown once. Activity calls are given as the source filed them. The rule behind the calls is not given here.
Target: Lysosomal alpha-glucosidase (Homo sapiens) (UniProt P10253)
Test: qHTS Assay for Inhibitors of Human alpha-Glucosidase as a Potential Chaperone Treatment of Pompe Disease: Stabilizers of Alpha-Glucosidase Under Thermal Denaturation Conditions
Conditions: Recombinant GAA thermal denaturation, residual activity over time, stronger effect = higher value; at 0.31 µM unless noted
Source text: NIH Chemical Genomics Center [NCGC]
NIH Molecular Libraries Probe Production centers Network [MLPCN]
Assay Submitter (PI): Wei Zheng
Alpha-glucosidase is responsible for hydrolysis of terminal, non-reducing 1,4-linked alpha-D-glucose residues with release of alpha-D-glucose. It is a lysosomal hydrolase that is required for the degradation of a small percentage (1-3%) of cellular glycogen in human. Deficiency of this enzyme results in glycogen-storage disease type II (GSDII), also referred to as Pompe disease, an autosomal recessive disorder. Structurally normal glycogen is accumulated in lysosomes and cytoplasm in affected patients, primarily in muscle tissues. Excessive glycogen storage within lysosomes may interrupt normal functioning of other organelles and leads to cellular injury. In turn, this leads to enlargement and dysfunction of the entire organ involved (eg, cardiomyopathy and muscle weakness).
It has reported that the improper folding and trafficking of alpha-glucosidase resulting from the genetic mutations may account for a significant number of Pompe patients. […] We optimized this alpha-glucosidase assay in 1536-well plate format for identifying the novel small molecule inhibitors with the structures other than the sugar analogs in order to develop the new pharmacological chaperones.
This assay involves heating purified alpha-glucosidase (Myozyme) in the presence of inhibitors to observe potential stabilization of the enzyme. This binding assay is an indirect measure of chaperone activity, as stabilization may imply proper folding and trafficking of the enzyme to its functional site. Alpha-glucosidase was pre-incubated with only DMSO or 50x IC50 of compound before being exposed to 68 °C heat inactivation. The heating was measured over time, and it was observed that untreated alpha-glucosidase lost more of its activity over time than enzyme treated with compounds.
Temperature Denature Protocol for alpha-Glucosidase
Assay buffer: 50 mM citric acid (titrated with potassium phosphate to pH 5.0), 0.01% Tween-20
1. Prepare 80X solution alpha-glucosidase solution (3.2 nM*80=[…]) in assay buffer.
2. Divide solution into separate 1.5 ml tubes.
3. For each compound, add 50X IC50:
50x IC50 1-DNJ […]
50x IC50 of the […]
4. Incubate 10 min RT after compound addition.
5. Distribute 10 ul from each tube into PCR tubes.
6. Time course of heating: Heat solutions at 68C for 60 min, taking a set of tubes out at 10, 20, 30, 45, and 60 min, while keeping one set on ice whole time.
7. After heating, take out tubes and place on ice for a minimum of 5 min.
8. Transfer 10 ul solution to 790 ul (1:80 dilution) buffer in 1.5 ml tube.
9. Vortex and take three 20 ul aliquots and put in 384 plate.
10. Add 20 ul substrate solution to each well (100 uM 4-methylumbelliferyl alpha-D-glucopyranoside).
12. Add 25 ul stop solution (1 M NaOH, 1 M glycine pH 10).
13. Detect the assay plate in a ViewLux plate reader (PerkinElmer) with Ex=365 nm and Em=440nm.

Residual activity vs control after 60 min heating, active:
N#Cc1ccc(N2CCN(S(=O)(=O)c3ccc4c(c3)CC(=O)N4)CC2)cc1 480%, OCC1NCC(O)C(O)C1O (stereo not drawn) 421% [at 0.016 µM], O=C1Cc2cc(S(=O)(=O)N3CCN(c4ccc([N+](=O)[O-])cc4)CC3)ccc2N1 464%, CC(=O)c1ccc(N2CCN(S(=O)(=O)c3cc4c(cc3Cl)NC(=O)C4)CC2)cc1 675%, CC(=O)c1ccc(N2CCN(S(=O)(=O)c3ccc4c(c3)CC(=O)N4)CC2)cc1 909% and 724% and 584%, O=C1Cc2cc(S(=O)(=O)N3CCN(c4ccc(O)cc4)CC3)ccc2N1 170%, O=Cc1ccc(N2CCN(S(=O)(=O)c3ccc4c(c3)CC(=O)N4)CC2)cc1 299%, O=C1Cc2cc(S(=O)(=O)N3CCN(c4ccc(C(=O)O)cc4)CC3)ccc2N1 302%
